Results filed as inconclusive are left out. Active and inactive are the calls of the source. Calls follow the shape of the dose curve; as a rule, active = well fitted cell-killing curve with a large enough effect; inconclusive = small, poorly fitted or top-dose-only effect, or effect the other way; inactive = no such curve, though single readings can be large or run the other way.

Here are results for 16 molecules from PubChem BioAssay (NCATS).
Potency is read from the fitted curve at half-maximal effect.

The nature of the assay: Quantitative highthroughput screen to assess conditional lethalithy of SEM cells grown in RPMI1640 with dialyzed fetal bovine serum (RPMI+ds) (AID 1963884). Also: nearly all actives have a fitted effect of over 35% in size. As to conditions: SEM B-ALL cells, RPMI+dialyzed FBS, CellTiter-Glo viability, 48 h; series mostly up to 45.8 µM. An outline of the steps:
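Each medium arm—HPLM with 10% dialyzed FBS, or RPMI1640 with 5 mM glucose and 10% untreated or dialyzed FBS—was screened against an 11-point, 3-fold compound titration for 48 h at 37 °C, with CellTiter-Glo luminescence as endpoint.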
For the molecule `CS(=O)(=O)CCNCc1ccc(-c2ccc3ncnc(Nc4ccc(OCc5cccc(F)c5)c(Cl)c4)c3c2)o1`, the Potency was 23500 nM (active).
Take `CC(=O)OCCN1C(=O)c2c(C)nc3ccc(S(=O)(=O)N4CCOCC4)cc3c2C1=O`: the Potency result was “inactive”.
Under `Cc1ccc(C(=O)N(CCCN)[C@@H](c2oc3cc(Cl)ccc3c(=O)c2Cc2ccccc2)C(C)C)cc1` stands “inactive”; under `NC1(C(=O)N[C@@H](CCO)c2ccc(Cl)cc2)CCN(c2ncnc3[nH]ccc23)CC1`, 2640 nM (active); under `COc1cc(C(C)C)c2c(c1)S(=O)(=O)N(COc1cc(=O)n3cccc(OCCN4CCCCC4)c3n1)C2=O`, “inactive”.
Turning to `CC1(C)[C@H](C(=O)O)N2C(=O)C[C@H]2S1(=O)=O`, the Potency result is “inactive”.
Under `COc1cc2c(cc1-c1c(C)noc1C)ncc1[nH]c(=O)n([C@H](C)c3ccccn3)c12` stands 1480 nM (active); under `CCOc1ccc(Nc2nc(-c3c(C)nc4ccccn34)cs2)cc1`, 105 nM (active).
Under `c1cncc(CN2CCC(n3ncc4c(N5CCOCC5)nc(-c5ccc6[nH]ccc6c5)nc43)CC2)c1` stands 14800 nM (active); under `CN(C)c1ccc(C(=O)NCCCCCCC(=O)NO)cc1`, 1180 nM (active); under `Cc1cccc(-c2[nH]c(C(C)(C)C)nc2-c2ccc3nccnc3c2)n1`, 18700 nM (active).
As for `Nc1ccc(C(=O)Nc2cccc(-c3nc(N4CCOCC4)c4oc5ncccc5c4n3)c2)cn1`, the Potency is 20900 nM (active).
Consider `CN1CCN(c2ncc(-c3cc(Cl)cc(Cl)c3Cl)c(N)n2)CC1`, for which the Potency result was “inactive”.
For `N#Cc1c(NC(=O)c2cccc3ccccc23)sc2c1CCCC2`, the Potency is 372 nM (active).
As for `CC1=C[C@@H]2[C@@H]([C@@H](O)C[C@@]3(C)[C@H]2C[C@@H](C)[C@]3(O)C(=O)CO)[C@@]2(C)Cc3cnn(-c4ccccc4)c3C=C12`, the Potency was 52.6 nM (active).
Under `CCC[C@H](N[C@@H](C)C(=O)N1[C@@H]2CCCC[C@H]2C[C@H]1C(=O)O)C(=O)OCC` stands “inactive”.
